Reference: the supplement of paper PMC10849652
The full data set covers some 7,900 targets. This sample favours those with a hit. About 0.6% of all pairs of compound and target were hits.

compound: O=C(O)c1ccc2c(c1)nc(Nc1cccc(Cl)c1)c1ccncc12 [silmitasertib]; assay: log2 fold change, soluble protein after heating vs DMSO (PISA); higher = thermal stabilisation; K562 cells, 10 uM, 30 min; active = over 0.2 and 3.5 SD of the protein, either way, in both replicates (recomputed)
Method in brief: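 Soluble protein was quantified by TMTpro 16plex LC-MS/MS after channel sums were equalised. It was obtained as the supernatant after 21,000xg for 90 min from pooled aliquots of K562 cells (2×10^6 cells/mL, 10 μM compound, 30 min) heated for 3 min across 48°C-58°C and extracted in PBS with 0.5% NP-40 at 4°C. Thermal stability values are relative to control samples and come from duplicates. They are given as log2 fold changes.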

Chain of UniProt Q8TDN6 (Q8TDN6 whole entry, looked up): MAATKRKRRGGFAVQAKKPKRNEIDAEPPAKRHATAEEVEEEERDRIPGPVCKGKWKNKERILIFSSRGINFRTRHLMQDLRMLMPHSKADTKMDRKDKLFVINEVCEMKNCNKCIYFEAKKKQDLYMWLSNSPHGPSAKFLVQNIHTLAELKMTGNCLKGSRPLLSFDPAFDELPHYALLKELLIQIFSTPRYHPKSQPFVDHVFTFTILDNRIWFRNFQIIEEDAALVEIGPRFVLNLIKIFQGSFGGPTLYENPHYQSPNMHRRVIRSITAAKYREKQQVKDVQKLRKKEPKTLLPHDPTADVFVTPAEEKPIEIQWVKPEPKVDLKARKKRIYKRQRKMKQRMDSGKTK
Chain of UniProt P49189 (P49189 whole entry, looked up): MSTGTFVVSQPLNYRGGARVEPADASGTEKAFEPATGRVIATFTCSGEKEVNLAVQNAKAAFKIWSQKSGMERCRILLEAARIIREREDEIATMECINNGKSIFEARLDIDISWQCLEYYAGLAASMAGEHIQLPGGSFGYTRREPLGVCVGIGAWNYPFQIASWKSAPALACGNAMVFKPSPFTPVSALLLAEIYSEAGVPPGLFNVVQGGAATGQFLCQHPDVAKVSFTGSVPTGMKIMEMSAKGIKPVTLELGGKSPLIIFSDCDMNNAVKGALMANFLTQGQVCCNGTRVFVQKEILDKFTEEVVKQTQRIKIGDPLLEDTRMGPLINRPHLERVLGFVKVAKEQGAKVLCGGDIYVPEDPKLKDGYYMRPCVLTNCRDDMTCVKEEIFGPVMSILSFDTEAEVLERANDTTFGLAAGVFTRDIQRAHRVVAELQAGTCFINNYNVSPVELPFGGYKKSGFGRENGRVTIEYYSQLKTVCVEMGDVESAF
Chain of UniProt Q9NP58 (Q9NP58 whole entry, looked up): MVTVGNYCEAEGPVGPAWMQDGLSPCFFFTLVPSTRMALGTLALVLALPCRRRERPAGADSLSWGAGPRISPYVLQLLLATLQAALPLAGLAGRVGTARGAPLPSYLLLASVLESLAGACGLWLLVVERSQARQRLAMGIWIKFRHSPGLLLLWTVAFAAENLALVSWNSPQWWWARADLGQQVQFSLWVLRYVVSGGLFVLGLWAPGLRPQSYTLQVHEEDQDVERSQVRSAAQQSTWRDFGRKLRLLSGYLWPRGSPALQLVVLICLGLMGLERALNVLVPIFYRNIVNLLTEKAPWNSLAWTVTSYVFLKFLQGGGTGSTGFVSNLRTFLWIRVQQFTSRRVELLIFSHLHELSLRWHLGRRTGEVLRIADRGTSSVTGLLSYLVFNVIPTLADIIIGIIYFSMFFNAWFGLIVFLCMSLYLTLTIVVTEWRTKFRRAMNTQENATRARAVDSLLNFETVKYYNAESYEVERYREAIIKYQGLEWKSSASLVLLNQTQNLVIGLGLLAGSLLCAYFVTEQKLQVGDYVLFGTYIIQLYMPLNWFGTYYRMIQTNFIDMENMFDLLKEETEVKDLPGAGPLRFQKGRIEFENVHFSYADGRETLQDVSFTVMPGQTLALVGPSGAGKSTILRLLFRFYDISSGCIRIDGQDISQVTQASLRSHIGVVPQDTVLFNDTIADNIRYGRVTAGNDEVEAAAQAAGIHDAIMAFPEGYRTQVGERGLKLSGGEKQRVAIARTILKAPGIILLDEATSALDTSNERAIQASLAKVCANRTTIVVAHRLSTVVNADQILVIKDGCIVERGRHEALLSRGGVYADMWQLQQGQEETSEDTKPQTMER
Chain of UniProt Q6P6C2 (Q6P6C2 whole entry, looked up): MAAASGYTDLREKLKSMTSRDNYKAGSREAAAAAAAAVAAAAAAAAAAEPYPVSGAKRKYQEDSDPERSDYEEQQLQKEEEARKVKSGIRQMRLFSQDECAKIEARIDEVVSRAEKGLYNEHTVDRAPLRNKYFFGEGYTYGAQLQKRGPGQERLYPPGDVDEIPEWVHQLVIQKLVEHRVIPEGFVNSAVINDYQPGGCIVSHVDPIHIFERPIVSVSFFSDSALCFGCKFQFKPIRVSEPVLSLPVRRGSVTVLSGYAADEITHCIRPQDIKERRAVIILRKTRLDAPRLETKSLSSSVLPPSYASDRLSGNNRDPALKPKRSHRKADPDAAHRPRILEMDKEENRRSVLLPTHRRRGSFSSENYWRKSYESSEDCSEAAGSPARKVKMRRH
Chain of UniProt Q9Y4P1 (Q9Y4P1 whole entry, looked up): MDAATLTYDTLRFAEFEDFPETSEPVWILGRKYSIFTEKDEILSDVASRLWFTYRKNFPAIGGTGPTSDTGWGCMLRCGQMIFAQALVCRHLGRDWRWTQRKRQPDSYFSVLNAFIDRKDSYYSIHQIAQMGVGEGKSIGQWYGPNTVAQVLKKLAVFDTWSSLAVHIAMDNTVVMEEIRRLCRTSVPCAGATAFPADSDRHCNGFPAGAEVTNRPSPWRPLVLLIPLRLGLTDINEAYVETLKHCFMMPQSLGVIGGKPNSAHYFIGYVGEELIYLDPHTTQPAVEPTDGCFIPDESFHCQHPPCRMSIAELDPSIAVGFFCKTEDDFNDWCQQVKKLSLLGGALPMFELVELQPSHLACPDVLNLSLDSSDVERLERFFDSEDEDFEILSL
Chain of UniProt Q9H8Y5 (Q9H8Y5 whole entry, looked up): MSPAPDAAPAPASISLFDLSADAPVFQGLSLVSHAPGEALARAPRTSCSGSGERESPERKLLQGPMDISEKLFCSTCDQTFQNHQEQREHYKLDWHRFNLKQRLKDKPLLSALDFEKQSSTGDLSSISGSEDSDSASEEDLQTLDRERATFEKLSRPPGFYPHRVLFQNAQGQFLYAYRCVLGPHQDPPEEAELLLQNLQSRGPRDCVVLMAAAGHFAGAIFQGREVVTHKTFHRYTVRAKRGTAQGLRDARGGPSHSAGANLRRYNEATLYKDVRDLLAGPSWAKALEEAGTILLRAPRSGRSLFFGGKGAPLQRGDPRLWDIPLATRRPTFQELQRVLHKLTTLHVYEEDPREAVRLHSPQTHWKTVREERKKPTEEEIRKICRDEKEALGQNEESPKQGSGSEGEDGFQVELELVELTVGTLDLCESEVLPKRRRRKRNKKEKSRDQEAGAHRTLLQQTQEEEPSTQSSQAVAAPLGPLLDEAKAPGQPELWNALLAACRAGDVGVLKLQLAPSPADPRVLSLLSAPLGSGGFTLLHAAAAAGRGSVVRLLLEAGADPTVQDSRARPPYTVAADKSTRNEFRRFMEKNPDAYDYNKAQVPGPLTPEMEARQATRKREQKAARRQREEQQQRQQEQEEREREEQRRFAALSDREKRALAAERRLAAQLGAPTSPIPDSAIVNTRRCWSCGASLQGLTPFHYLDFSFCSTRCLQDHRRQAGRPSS
Chain of UniProt Q93050 (Q93050 whole entry, looked up): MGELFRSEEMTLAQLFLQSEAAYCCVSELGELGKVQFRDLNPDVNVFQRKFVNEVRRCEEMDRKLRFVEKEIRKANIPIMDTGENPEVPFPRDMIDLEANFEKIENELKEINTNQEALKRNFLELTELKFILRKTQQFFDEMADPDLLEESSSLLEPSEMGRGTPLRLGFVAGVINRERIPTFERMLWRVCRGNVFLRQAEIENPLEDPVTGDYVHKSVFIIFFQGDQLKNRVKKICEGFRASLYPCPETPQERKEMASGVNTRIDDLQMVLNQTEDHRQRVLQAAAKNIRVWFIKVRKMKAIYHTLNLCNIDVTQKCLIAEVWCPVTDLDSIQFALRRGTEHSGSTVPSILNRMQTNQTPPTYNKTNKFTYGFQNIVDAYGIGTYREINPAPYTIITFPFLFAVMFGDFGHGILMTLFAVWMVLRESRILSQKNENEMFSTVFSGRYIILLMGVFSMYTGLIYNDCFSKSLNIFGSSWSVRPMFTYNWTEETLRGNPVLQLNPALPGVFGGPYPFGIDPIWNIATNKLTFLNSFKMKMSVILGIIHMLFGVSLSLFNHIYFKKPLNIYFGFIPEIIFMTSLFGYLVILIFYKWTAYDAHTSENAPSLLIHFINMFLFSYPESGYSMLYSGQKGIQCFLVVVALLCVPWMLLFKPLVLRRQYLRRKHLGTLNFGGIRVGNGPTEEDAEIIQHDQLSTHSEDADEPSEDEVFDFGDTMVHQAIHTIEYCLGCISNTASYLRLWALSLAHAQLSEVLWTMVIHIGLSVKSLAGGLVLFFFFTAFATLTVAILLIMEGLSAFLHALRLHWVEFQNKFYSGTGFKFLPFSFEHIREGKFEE
Chain of UniProt P08243 (P08243 whole entry, looked up): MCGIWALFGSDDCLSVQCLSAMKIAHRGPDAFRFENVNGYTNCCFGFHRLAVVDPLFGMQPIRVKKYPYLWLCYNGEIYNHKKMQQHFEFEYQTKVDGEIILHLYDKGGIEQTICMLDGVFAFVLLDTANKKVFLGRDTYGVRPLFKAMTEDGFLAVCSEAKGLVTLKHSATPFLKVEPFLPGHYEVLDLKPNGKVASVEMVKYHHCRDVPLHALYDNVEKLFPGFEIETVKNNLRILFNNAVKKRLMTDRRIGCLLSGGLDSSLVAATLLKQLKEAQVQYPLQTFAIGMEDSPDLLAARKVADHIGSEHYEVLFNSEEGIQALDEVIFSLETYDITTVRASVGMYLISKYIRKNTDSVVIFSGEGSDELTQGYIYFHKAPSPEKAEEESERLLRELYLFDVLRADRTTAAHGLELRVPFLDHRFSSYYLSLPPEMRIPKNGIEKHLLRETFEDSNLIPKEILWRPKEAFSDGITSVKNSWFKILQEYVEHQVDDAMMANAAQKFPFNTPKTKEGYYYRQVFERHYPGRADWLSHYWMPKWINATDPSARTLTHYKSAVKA
Chain of UniProt Q9NRZ7 (Q9NRZ7 whole entry, looked up): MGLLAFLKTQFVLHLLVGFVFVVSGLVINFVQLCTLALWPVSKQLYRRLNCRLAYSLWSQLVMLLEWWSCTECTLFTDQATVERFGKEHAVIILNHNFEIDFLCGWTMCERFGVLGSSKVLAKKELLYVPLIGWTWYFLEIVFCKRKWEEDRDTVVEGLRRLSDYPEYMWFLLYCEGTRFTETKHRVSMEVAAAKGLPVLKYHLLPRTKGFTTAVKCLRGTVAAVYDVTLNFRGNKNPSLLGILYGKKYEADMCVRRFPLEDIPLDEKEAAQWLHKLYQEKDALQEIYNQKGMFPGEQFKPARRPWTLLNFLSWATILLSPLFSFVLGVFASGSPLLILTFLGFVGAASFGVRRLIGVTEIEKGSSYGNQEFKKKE

log2 fold change, inactive:
BZW2 (UniProt Q9Y6E2) -0.001
ALDH6A1 (UniProt Q02252) 0.048
ATAD3B (UniProt Q5T9A4) 0.005
ASNS (UniProt P08243) -0.044
ALG11 (UniProt Q2TAA5) 0.008
AGPAT5 (UniProt Q9NUQ2) -0.001
ALDH9A1 isoform 3 (UniProt P49189) -0.045
ARL2BP (UniProt Q9Y2Y0) -0.02
ASH2L (UniProt Q9UBL3) 0.08
ACO2 (UniProt Q99798) 0.001
APOB (UniProt P04114) 0.068
AMFR (UniProt Q9UKV5) 0.07
AKT2 (UniProt P31751) -0.026
BCAP29 isoform 2 (UniProt Q9UHQ4) 0.031
ADD3 (UniProt Q9UEY8) 0.001
ATP6V0A1 isoform 3 (UniProt Q93050) 0.102
BCCIP isoform 2 (UniProt Q9P287) 0.096
BRD4 (UniProt O60885) 0.024
ATL2 (UniProt Q8NHH9) -0.004
BRIX1 (UniProt Q8TDN6) 0.191
ACBD6 (UniProt Q9BR61) 0.134
ABCB6 (UniProt Q9NP58) 0.018
ATG4B isoform 2 (UniProt Q9Y4P1) 0.003
ALDH18A1 (UniProt P54886) 0.018
AGPAT3 isoform 3 (UniProt Q9NRZ7) 0.008
ANKZF1 (UniProt Q9H8Y5) -0.051
AK6 (UniProt Q9Y3D8) 0.058
AP2S1 (UniProt P53680) 0.011
ACADVL isoform 3 (UniProt P49748) -0.015
ATP5ME (UniProt P56385) -0.008
B4GALT1 (UniProt P15291) 0
ALKBH5 (UniProt Q6P6C2) 0.033
ATP12A isoform 2 (UniProt P54707) -0.033
ABHD16A (UniProt O95870) -0.022
BAP1 (UniProt Q92560) 0.04
ARMC8 (UniProt Q8IUR7) 0.058
